The whole screen tested about 300,000 compounds, of which about 660 (0.22%) were called active.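 The calls were made as follows: active = mean replicate score, as percent of positive control, at or above 50; inconclusive = mean below 50 but at least one replicate at or above 50; inactive = mean and every replicate below 50.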 This excerpt belongs to a sample that is enriched for actives.
experiment: blockers of SFLLRN-triggered platelet ATP release – cell-based, MLPCN, human platelets, primary screen (AID 1663); settings: human platelet-rich plasma, SFLLRN dense granule ATP release, luminescence; hits give high values;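 compounds screened at 7.5 µM in platelet-rich plasma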

inhibition, inactive:
CCc1cc(CNC(=O)CC2C(=O)NCCN2CC2CCCCC2)on1 (stereo not drawn) 4.79%
Cc1ccc(S(=O)(=O)N2CCOCC2)cc1C(=O)OC1CCCCC1=O (stereo not drawn) -6.92%
Cc1c(Cl)cccc1NC(=O)NCc1ccc(C)n1C -4.12%
O=C(c1ccco1)N1CCN(CCOc2ccccc2)CC1 -1.03%
O=C(Nc1ccc(-n2cccn2)cc1)C1CCN(Cc2ccsc2)CC1 0.088%
COc1cccc(N2CCN(c3ccc4nnc(CCC(=O)N5CCN(C)CC5)n4n3)CC2)c1 7.34%
C=CCn1c(C)cc(C(=O)CN2C(=O)c3ccccc3C2=O)c1C 6.9%
CC(C)=CCN1CCN(Cc2cc3ccccc3[nH]2)CC1CCO (stereo not drawn) 9.2%
Cc1ccc(-n2ncc3c2CCCC3NC(=O)c2cnccn2)cc1C (stereo not drawn) -0.139%
COc1cc(/C=N/NC(=O)c2ccc(N3CCCC3=O)cc2)ccc1O -4.06%
CCN(CC(=O)NCc1cccs1)S(=O)(=O)c1ccc(NC(C)=O)cc1 -21.6%
COc1cccc(C(=O)Nc2ccc(N3CCN(C(=O)c4ccco4)CC3)cc2)c1 -47.4%
Cc1ccc2c(cnn2C(=O)CCC(=O)NC2CCCC2)c1 6.24%
O=[N+]([O-])c1ncc(Br)cc1Nc1ccccc1 -1.96%
CCOc1ccc(CCNC(=O)COC(=O)C2CCN(c3ccc(C(F)(F)F)cn3)CC2)cc1OCC -1.24%
C/C(=N\NC(=O)c1cc2c(s1)CCC(C)C2)c1cccnc1 (stereo not drawn) 9.94%
Cc1sc2ncn(CC(=O)NCCCC(=O)N(C)Cc3ccccc3)c(=O)c2c1C 10.8%
N#Cc1c(N)nc2c3c(sc(=N)c2c1N)NC(=O)CC3c1ccccc1Cl (stereo not drawn) -3.78%
CCOCCCN(C(=O)Cn1nnc(-c2ccc(OC)c(OC)c2)n1)C(CC)C(=O)NC1CCCC1 (stereo not drawn) 7.27%
COc1ccc(Cc2nnc(NC(=O)c3ccc(OC)cc3OC)s2)cc1 -12.4%
O=S(=O)(Nc1ncccn1)c1ccc(NS(=O)(=O)c2cccc(Cl)c2Cl)cc1 1.24%
COc1ccc(C(C)=O)cc1CN1C(=O)NC2(CCCCC2C)C1=O (stereo not drawn) -14.5%
Cc1ccc2c(C)c(C(=O)N(C)CCC3CCCCO3)oc2c1C (stereo not drawn) 4.71%
CCCC(C)C(=O)OCC(=O)Nc1c(Br)cc(C)cc1Br (stereo not drawn) 20.5%
Cc1cc(C(F)(F)F)nn1-c1nc(-c2ccco2)cc(C(F)(F)F)n1 0.688%
Cc1ccc(-c2nc3ccccc3[nH]2)cc1N 17.1%
CN1CCN(c2ccc(NC(=O)c3ccccc3)cc2)CC1 28.5%
O=C(Nc1nnc(C2CC2)s1)c1ccccn1 -0.73%
CC(=O)Nc1ccc(S(=O)(=O)NCC2CCC(C(=O)NCCc3ccccc3)CC2)cc1 (stereo not drawn) -0.696%
O=C(O)CC/C(=C\c1cc2c(cc1Br)OCO2)c1nc2ccccc2s1 17.4%
CC(C(=O)NC1CCCCC1)N1C(=O)c2cccc3cccc1c23 (stereo not drawn) 7.75%
COC(C[C@@H](O)[C@H](C)[C@H](O)COCc1ccccc1)OC -0.14%
CCOC(=O)c1cnc2nc(SCc3ccccc3Cl)[nH]n2c1=O 3.83%
CCn1c(SCC(=O)NC2CCCC2)nnc1-c1ccoc1C -1.97%
CC(C)(C)c1cc[n+](-c2[nH]c(=O)sc2/C=N/N=C(\[O-])c2ccccc2)cc1 3.87%
Cc1nn(CC(=O)Nc2ccc3c(c2)OCO3)c(C)c1[N+](=O)[O-] 11.1%
Cc1c(C#N)c(NC(=O)c2ccccc2)n(Cc2ccccc2)c1C -12.1%
CC1(C)CC[C@]2(C(=O)O)CC[C@]3(C)C(=CCC4[C@@]5(C)CC[C@H](O)C(C)(C)C5[C@H](O)C[C@]43C)[C@@H]2C1 (stereo partly drawn) 3.05%
CCOc1ccc(S(=O)(=O)N2CCC(C(=O)NCc3ccccn3)CC2)cc1Cl -1.17%
Cc1ccc(N=Cc2c(O)n(-c3nccs3)c(=O)c3ccccc23)c(C)c1 -7.35%
O=C(Cc1cccs1)Nc1nnc(SCc2ccc(F)cc2)s1 -6.18%
CCN(CC(=O)Nc1ccc(C)c(S(=O)(=O)N(C)C)c1)Cc1ccccc1 2.21%
COc1ccc(C(C(=O)NC(C)(C)C)N(Cc2ccc(F)cc2)C(=O)CCC(=O)Nc2cc(C)on2)cc1 (stereo not drawn) 2.89%
CC(C)(CNCC(O)c1ccccc1)N1CCOCC1 (stereo not drawn) 1.36%
O=C(COC(=O)c1ccc[nH]c1=O)Nc1ccc2c(c1)OC(F)(F)O2 5.92%
CC(NC(=O)c1ccccc1C(=O)O)c1ccc(-n2ccnc2)cc1 (stereo not drawn) 13.8%
CCN(CC)C(=O)Oc1ccc(Br)cc1C(=O)Nc1ccc(F)c(Cl)c1 -3.91%
COc1ccc(C2=NS(=O)(=O)N(C)C(C(=O)N(C)Cc3ccccc3)=C2)cc1 0.338%
COc1ccc(NC(=O)CC(NC(C)c2ccccc2)C(=O)O)cc1 (stereo not drawn) -14.9%
COc1cc(NC(=S)NNC(=O)CC(C)C)c(OC)cc1Cl -6.51%
COc1ccc(C(=O)N2CCCC(C(=O)c3ccccc3OC)C2)cc1OC (stereo not drawn) 2.76%
COc1cc(/C=N/Nc2nn3cnnc3c3ccccc23)cc(OC)c1OC 11.5%

inhibition, active:
O=C(Oc1ccc(-c2nc(-c3ccccn3)no2)cc1)c1ccccc1 83.2%
COc1cccc(C(=O)Nc2ccc(N3CCCC3)cc2)c1 87.6%
CC1CCCCN1S(=O)(=O)c1ccc(S(=O)(=O)N(CC(=O)Nc2ccccc2)Cc2cccs2)cc1 (stereo not drawn) 50.6%
COc1ccc(C(=O)Nc2ccccc2C(=O)N/N=C/c2ccc(O)c(OC)c2)cc1 97.1%
CN(CCO)c1ccc(/C=N/Nc2nncc3ccccc23)cc1 76.1%
O=C(c1ccco1)N1CCN(C(=O)c2ccc(COc3ccc(F)cc3)o2)CC1 60.5%
